Consider four compounds from PubChem BioAssay.

The source made the active and inactive calls. Unless noted, how the calls were made is not given here.

In experiment [1] the test system is Wnt5a (protein binding on small-molecule microarray). The experiment can be described thus: Wnt5a binders on small-molecule microarray, primary screen, biophysical, 635/667 nm fluorescence (AID 1142).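 Further: fluorescence read at 667 nm with signal to noise per printed feature.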 Conditions: 635 nm fluorescence, higher = more signal.
Experiment [2] can be described thus: cell viability in Huh7 cells, primary screen, cytotoxicity control for HCV replication inhibitor project, CellTiter-Glo luminescence, basal, 48 h (AID 1143).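 Further: Huh7 hepatoma cells carrying a hepatitis C replication reporter with no stimulus; test concentration not given here.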 Conditions: Huh7 HCV replicon, higher = more signal, called active from +8 up or from −8 down. (In general: ATP-based viability assays read luminescence as a measure of living cells.)
Experiment [3] can be described thus: P. aeruginosa biofilm formation inhibitors, primary screen, PAO1 strain, BacTiter-Glo luminescence, LB-PBS (AID 1144). Conditions: 12 h, higher = more signal.
Experiment [4] is described as follows: CREB reporter modulators without forskolin, primary screen, cell-based, PC12, CRE-LacZ reporter, unstimulated (AID 1145). Conditions: no forskolin, luminescence, 4.5 h, higher = more signal, called active from +8 up or from −8 down.
Experiment [5] is described as follows: CREB reporter modulators under forskolin, primary screen, cell-based, PC12, CRE-LacZ reporter, forskolin-stimulated (AID 1146).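 Further: PC12 cells with 6xCRE LacZ reporter stimulated by forskolin 10 µM; beta-galactosidase reporter signal reflecting CREB driven transcription.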 Conditions: luminescence, 4.5 h, higher = more signal, called active from +8 up or from −8 down.
Experiment [6] concerns the target Streptavidin (Streptomyces avidinii) (UniProt P22629). The experiment can be described thus: streptavidin binders on small-molecule microarray, primary screen, artefact control for SMM compound annotation, biophysical, 635/667 nm fluorescence (AID 1147).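 Further: signal reflects streptavidin binding to arrayed compounds as a control protein.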 The following applies: streptavidin binding, higher = more signal.
Experiment [7] can be described thus: small-molecule binders of probe aInhba, primary screen, biochemical, small-molecule microarray, 635/667 nm fluorescence (AID 1148).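 Further: score merges 667nm spot fluorescence with signal-to-noise for antibody binding to printed compounds.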 Conditions: higher = more signal.
The target in experiment [8] is Torsin-1A (Homo sapiens) (UniProt O14656). The experiment can be described thus: torsin A binders from cell lysate, primary screen, small-molecule microarray, wild-type, 635/667 nm (AID 1149). Conditions: COS7 hTOR1A-WT lysate, 635 nm fluorescence, higher = more signal.
Chain of Torsin-1A (Homo sapiens) (O14656 whole entry, looked up): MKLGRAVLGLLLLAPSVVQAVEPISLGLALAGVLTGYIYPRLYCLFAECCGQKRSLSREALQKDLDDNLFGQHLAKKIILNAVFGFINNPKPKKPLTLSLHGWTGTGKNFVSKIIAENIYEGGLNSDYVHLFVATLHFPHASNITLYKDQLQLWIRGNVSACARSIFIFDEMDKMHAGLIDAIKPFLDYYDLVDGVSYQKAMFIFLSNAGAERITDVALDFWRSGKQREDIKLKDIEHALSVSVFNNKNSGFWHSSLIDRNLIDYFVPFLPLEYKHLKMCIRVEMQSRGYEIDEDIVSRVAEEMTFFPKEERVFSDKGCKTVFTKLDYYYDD
The target is the same in experiment [9]. Description: small-molecule binders of mutant TOR1A in lysate, primary screen, cell lysate, small-molecule microarray, COS7 lysate, 635/667 nm fluorescence (AID 1150).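 Further: score pools 667 nm emission and signal to noise measuring lysate protein binding.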 The following applies: COS7 hTOR1A mutant lysate, 635 nm fluorescence, higher = more signal.
Experiment [10] deals with Sonic hedgehog protein (Shh). Description: small-molecule binders of Shh protein, primary screen, biochemical, small-molecule microarray, 635/667 nm fluorescence (AID 1151).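 Further: Shh protein binding to compounds spotted on small-molecule microarray slides; score combines spot fluorescence intensity with signal-to-noise across triplicate slides.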 Conditions: small-molecule microarray binding, 635 nm fluorescence; higher = more signal.
The nature of experiment [11]: E. coli DRC41 culture turbidity changes, primary screen, E. coli filamentation inducer project, strain DRC41, OD650, 48 h (AID 1152).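 Further: E. coli MC1000 strain DRC41 lacking acrAB efflux pump and sulA.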 Conditions: E. coli DRC41 (acrAB sulA), higher = more signal, called active from +8 up or from −8 down.
Experiment [12] can be described thus: small-molecule binders of probe aLefty1, primary screen, biochemical, small-molecule microarray, 635/667 nm fluorescence (AID 1153).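 Further: score merges spot fluorescence with signal-to-noise ratio from the scanned slide images.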 Conditions: higher = more signal.
Experiment [13] in a line: PSAC antagonists in infected red cells, primary screen, cell-based, P. falciparum Indochina, OD700, 1 h (AID 1154). The following applies: P. falciparum Indochina infected RBC osmotic lysis, higher = more signal, called active from +8 up or from −8 down.
Experiment [14] in a line: PSAC antagonists in infected red cells, primary screen, cell-based, P. falciparum Indochina, OD700, 2 h (AID 1155).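 Further: lysis reports solute entry through the parasite surface anion channel PSAC; channel blockers reduce lysis of infected cells.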 Conditions: P. falciparum Indochina infected erythrocytes, osmotic lysis OD700; higher = more signal, called active from +8 up or from −8 down.
A short description of experiment [15]: osmotic lysis modulators in infected erythrocytes, primary screen, PSAC antagonist project, cell-based, P. falciparum Indochina, OD700, 3 h (AID 1156). The following applies: higher = more signal, called active from +8 up or from −8 down.
Experiment [16] in a line: PSAC antagonists in infected red cells, primary screen, cell-based, P. falciparum Indochina, OD700, 18 h (AID 1157). The following applies: P. falciparum Indochina infected erythrocytes, osmotic lysis OD700, 18 h; higher = more signal, called active from +8 up or from −8 down.
The nature of experiment [17]: modulators of S6 phosphorylation in cells, primary screen, cell-based, A549, cytoblot, luminescence, serum-stimulated (AID 1158).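 Further: serum-stimulated A549 lung adenocarcinoma cells; signal is phosphorylated S6 detected by cytoblot immunostaining with HRP secondary.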 Conditions: A549 phospho-S6 cytoblot, 5 h, higher = more signal.
For experiment [18], the target named is NADPH oxidase 2 (Homo sapiens) (UniProt P04839). The experiment can be described thus: NOX2-dependent H2O2 signal modulators, primary screen, NOX inhibitor project, cell-based, HEK293-NOX2, PMA-stimulated, Amplex Red fluorescence (AID 1159). Further: test concentration not given here. Conditions: 45 min, higher = more signal, called active from +8 up or from −8 down.
Chain of NADPH oxidase 2 (Homo sapiens) (P04839 whole entry, looked up): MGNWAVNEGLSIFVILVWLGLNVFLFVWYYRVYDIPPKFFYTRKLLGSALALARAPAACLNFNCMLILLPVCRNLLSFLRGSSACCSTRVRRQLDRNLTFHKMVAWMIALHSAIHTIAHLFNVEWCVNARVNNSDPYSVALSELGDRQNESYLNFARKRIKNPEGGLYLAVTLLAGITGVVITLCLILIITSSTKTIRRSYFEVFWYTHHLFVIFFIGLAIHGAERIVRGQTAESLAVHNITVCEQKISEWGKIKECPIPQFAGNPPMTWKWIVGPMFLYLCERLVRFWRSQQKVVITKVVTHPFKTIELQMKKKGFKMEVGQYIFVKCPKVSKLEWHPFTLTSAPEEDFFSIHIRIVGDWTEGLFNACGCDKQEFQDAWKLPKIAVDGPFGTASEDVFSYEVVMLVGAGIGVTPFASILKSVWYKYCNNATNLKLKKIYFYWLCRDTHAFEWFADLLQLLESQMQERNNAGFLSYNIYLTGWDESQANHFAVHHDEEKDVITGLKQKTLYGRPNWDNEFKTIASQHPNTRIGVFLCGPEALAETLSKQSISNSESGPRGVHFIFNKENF
The target of experiment [19] is NADPH oxidase 4 (Homo sapiens) (UniProt Q9NPH5). Description: NOX4-dependent H2O2 signal modulators, primary screen, NOX inhibitor project, cell-based, HEK293-NOX4, tetracycline-induced, Amplex Red fluorescence (AID 1160). Conditions: 45 min, higher = more signal, called active from +8 up or from −8 down.
Chain of NADPH oxidase 4 (Homo sapiens) (Q9NPH5 whole entry, looked up): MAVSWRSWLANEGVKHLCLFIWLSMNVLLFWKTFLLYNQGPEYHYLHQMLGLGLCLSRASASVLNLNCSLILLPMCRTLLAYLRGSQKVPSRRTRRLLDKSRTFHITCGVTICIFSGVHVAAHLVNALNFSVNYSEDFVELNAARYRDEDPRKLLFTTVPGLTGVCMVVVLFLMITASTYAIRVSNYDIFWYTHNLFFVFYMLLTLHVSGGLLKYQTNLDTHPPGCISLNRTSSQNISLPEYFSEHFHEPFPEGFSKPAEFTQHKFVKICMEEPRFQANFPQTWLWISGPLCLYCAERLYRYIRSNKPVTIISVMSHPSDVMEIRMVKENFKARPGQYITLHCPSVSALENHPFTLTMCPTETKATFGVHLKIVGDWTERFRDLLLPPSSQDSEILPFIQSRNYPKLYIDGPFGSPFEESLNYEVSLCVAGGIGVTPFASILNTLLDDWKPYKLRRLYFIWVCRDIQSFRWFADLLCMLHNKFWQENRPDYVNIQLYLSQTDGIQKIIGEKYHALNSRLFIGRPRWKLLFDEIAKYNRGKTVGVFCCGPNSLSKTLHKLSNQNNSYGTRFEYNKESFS
Experiment [20] concerns the target NADPH oxidase 5 (Homo sapiens) (UniProt Q96PH1). The experiment can be described thus: NOX5-dependent H2O2 signal modulators, primary screen, NOX inhibitor project, cell-based, HEK293-NOX5, Amplex Red fluorescence (AID 1161). Conditions: HEK293-NOX5, ionomycin, 45 min, higher = more signal.

Chain of NADPH oxidase 5 (Homo sapiens) (Q96PH1 whole entry, looked up): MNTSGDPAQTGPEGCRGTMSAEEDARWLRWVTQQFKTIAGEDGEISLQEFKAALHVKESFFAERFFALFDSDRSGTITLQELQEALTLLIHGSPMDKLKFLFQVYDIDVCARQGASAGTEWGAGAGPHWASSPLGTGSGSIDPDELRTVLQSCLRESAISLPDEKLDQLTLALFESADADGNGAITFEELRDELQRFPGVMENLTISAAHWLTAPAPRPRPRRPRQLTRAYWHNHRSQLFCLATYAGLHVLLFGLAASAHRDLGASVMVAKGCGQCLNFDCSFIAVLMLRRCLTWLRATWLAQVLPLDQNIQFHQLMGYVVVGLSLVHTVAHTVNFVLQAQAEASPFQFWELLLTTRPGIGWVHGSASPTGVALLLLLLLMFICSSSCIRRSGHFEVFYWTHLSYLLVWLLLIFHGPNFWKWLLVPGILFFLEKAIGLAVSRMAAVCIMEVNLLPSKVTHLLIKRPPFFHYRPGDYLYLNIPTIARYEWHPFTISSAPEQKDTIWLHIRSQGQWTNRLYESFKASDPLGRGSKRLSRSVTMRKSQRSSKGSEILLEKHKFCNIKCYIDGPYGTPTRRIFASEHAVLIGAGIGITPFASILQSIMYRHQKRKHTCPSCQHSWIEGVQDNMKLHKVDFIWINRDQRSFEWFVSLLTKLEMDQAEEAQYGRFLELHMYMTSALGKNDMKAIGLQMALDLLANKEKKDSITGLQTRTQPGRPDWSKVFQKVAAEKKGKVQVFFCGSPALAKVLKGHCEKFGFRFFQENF
Chain of Streptavidin (Streptomyces avidinii) (P22629 whole entry, looked up): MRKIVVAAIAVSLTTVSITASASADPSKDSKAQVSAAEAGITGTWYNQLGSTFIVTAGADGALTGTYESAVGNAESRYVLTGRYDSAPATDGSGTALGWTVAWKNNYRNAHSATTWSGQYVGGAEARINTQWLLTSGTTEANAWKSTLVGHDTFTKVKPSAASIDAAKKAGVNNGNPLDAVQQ

As for `C#CCN1[C@@H](Cc2ccc(O)cc2)C(=O)O[C@H](Cc2ccccc2)[C@@H]1/C=C/C1CC1`, the composite z-score is 0.0515 in [1]; -0.196 in experiment [6]; -0.224 in [7]; 0.161 in experiment [8]; 0.364 in experiment [9]; 0.284 in experiment [10]. Also, the composite z-score in experiment [12] is -0.196. The z-score is -4.07 (inactive) in [2]; 1.75 (inactive) in experiment [3]; 15.1 (active) in experiment [4]; 1.42 (inactive) in experiment [5]; -0.332 (inactive) in experiment [11]; 2.45 (inactive) in [13]. In addition, the z-score in experiment [14] is 0.0937 (inactive); in [15] it was -1.15 (inactive); in experiment [16], 0.0357 (inactive); in experiment [17] it was -0.663; in experiment [18], -0.759 (inactive); in experiment [19] it was -0.462 (inactive). In [20], this compound came in with a z-score of -1.54.

Turning to `[N-]=[N+]=NCc1ccccc1[C@H]1OC(c2ccc(OCCCO)cc2)=N[C@@]1(Cc1ccccc1)C(=O)N1CCCCC1`, the composite z-score in experiment [1] came to 1.5; in [6], 0.733; in experiment [7], 0.204; in experiment [8], 0.178; in experiment [9] it was 0.392; in experiment [10], 0.413. This compound yielded a composite z-score in experiment [12] of 0.0331. Moreover, the z-score in experiment [2] was -5.29 (inactive); in [3], 0.437 (inactive); in experiment [4], -0.16 (inactive); in [5], 0.357 (inactive); in experiment [11] it was 0.796 (inactive); in experiment [13], 28.4 (active). Moreover, the z-score was 23.2 (active) in experiment [14]; 1.75 (inactive) in experiment [15]; 1.77 (inactive) in [16]; 1.3 in experiment [17]; -3.54 (inactive) in [18]; -0.919 (inactive) in [19]. Besides, the z-score in [20] was -1.28.

For `[N-]=[N+]=NCc1ccccc1[C@@H]1OC(c2ccc(OCCCO)cc2)=N[C@]1(CCS(=O)(=O)c1ccccc1)C(=O)N1CCCCC1`, the composite z-score was 0.571 in experiment [1]; 1.19 in experiment [6]; 0.531 in experiment [7]; 0.292 in experiment [8]; 0.447 in experiment [9]; -0.0529 in experiment [10]. The composite z-score in experiment [12] was 0.522. The z-score was -2.09 (inactive) in experiment [2]; 0.406 (inactive) in [3]; 5.06 (inactive) in experiment [4]; 0.243 (inactive) in [5]; 0.323 (inactive) in experiment [11]; 22.8 (active) in experiment [13]. In addition, the z-score in [14] was 7.3 (inactive); in experiment [15] it was 1.59 (inactive); in [16], 1.06 (inactive); in experiment [17], 0.34; in experiment [18], 0.196 (inactive); in experiment [19] it was 1.19 (inactive). This compound also displayed a z-score in experiment [20] of 2.

For the compound `CCCC=C(CCC)[C@@H](NS(=O)(=O)c1ccc(Cl)cc1)c1ccc(C(=O)OC)cc1`, the composite z-score in experiment [1] was -0.16; in experiment [6], 0.997; in experiment [7] it was -0.0011; in experiment [8] it was 0.771; in [9], 1.38; in experiment [10], -0.562. In addition, in [12], the composite z-score worked out at 0.523. For the same compound, the z-score in experiment [2] was -0.296 (inactive); in experiment [3], -0.382 (inactive); in experiment [4], -0.179 (inactive); in experiment [5] it was -0.146 (inactive); in experiment [11], -1.01 (inactive); in [13] it was -0.556 (inactive). Moreover, the z-score is -0.914 (inactive) in experiment [14]; -0.338 (inactive) in experiment [15]; -1.93 (inactive) in experiment [16]; 0.631 in experiment [17]; 0.0199 (inactive) in [18]; 0.249 (inactive) in experiment [19]. In experiment [20], this compound came in with a z-score of 1.39.
